# Data from PubChem BioAssay (NCATS).
# Unmarked numbers belong to inactive results. The call rests on the fitted dose curve; in most records, active means well fitted curve in the direction sought with a large enough effect; inconclusive means small, poorly fitted or top-dose-only effect, or another doubt; inactive means no such curve, though single readings can be large; an effect the other way counts as inactive or inconclusive. Records with an inconclusive call do not appear.
# Experiment: qHTS assay for measurement of the activity of small molecule inhibitors on Zika virus induced Caspase-3 activity in human astrocytoma cells (AID 1224859);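 further: plate controls were ZIKV-infected untreated cells for no effect and uninfected cells for full effect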
# Details: SNB-19 ZIKV-induced caspase-3/7, luminescence, 6 h; series mostly up to 45.7 µM; activity change, negative = inhibition: at the top concentration
# Summary of the method: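 Human SNB-19 astrocytoma cells in RPMI 1640 with 10% FBS receive compound one hour ahead of Zika virus at 2 FFU/cell. After 6 h infection, caspase-3/7 activity is detected by Caspase-Glo luminescence.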
row,Structure (SMILES),"activity change, negative = inhibition [%]"
1,Cc1c[nH]c2ccccc12,8.32
2,Oc1ccccc1C=NCc1ccccc1,1.96
3,CN(Cc1ccc(C(C)(C)C)cc1)Cc1cccc2ccccc12,-12.1
4,C=CCN1CCc2nc(N)sc2CC1,-17.2
5,Cc1cc(C)cc(OCC2CNC(=O)O2)c1 (configuration not stated),2.76
6,C=C[C@@]1(C)CC(=O)[C@]2(O)[C@@]3(C)[C@@H](O)CCC(C)(C)[C@@H]3[C@H](O)[C@H](OC(C)=O)[C@@]2(C)O1,4.47
7,CCOc1cc(OCC)c(C(=O)CCC(=O)O)cc1OCC,-8.46
8,O=C(Nc1ccc([N+](=O)[O-])cc1)Nc1ccc([N+](=O)[O-])cc1,1.65
9,CNCCCCOc1ccccc1Cc1ccccc1,1.41
10,COc1cc(C(=S)N2CCOCC2)ccc1O,-0.995
11,CCc1oc2ccccc2c1C(=O)c1cc(Br)c(O)c(Br)c1,-4.53
12,CC(C)Nc1cccnc1N1CCN(C(=O)c2cc3cc(NS(C)(=O)=O)ccc3[nH]2)CC1,-5.38
13,O=C1C(O)=C(O)C(=O)C(O)=C1O,32
14,CCCCN=C(N)N=C(N)N,-3.9
15,CCCN(CCc1cccs1)[C@H]1CCc2c(O)cccc2C1,40.8
16,CCOc1ccccc1C(N)=O,2.15
17,C=C1c2cccc(O)c2C(O)=C2C(=O)[C@]3(O)C(O)=C(C(N)=O)C(=O)[C@@H](N(C)C)[C@@H]3[C@@H](O)[C@H]12,-21.3
18,CCCCCN=C(N)N/N=C/c1c[nH]c2ccc(OC)cc12,-26.4

row,Structure (SMILES),"activity change, negative = inhibition [%]"
1,O=C(O)Cc1csc(-c2ccc(Cl)cc2)n1,-23.7
2,CCN(CC)CCNC(=O)COc1ccc(OC)cc1,-6.21
3,C[N+]1(C)CCC(=C(c2ccccc2)c2ccccc2)CC1,2.79
4,CCCCN1C[C@H](O)[C@@H](O)[C@H](O)[C@H]1CO,-19.9
5,NS(=O)(=O)c1cc2c(cc1Cl)NC(CC1CCCC1)NS2(=O)=O (configuration not stated),-3.73
6,CCOC(=O)c1ccc(N)cc1,-2.49
7,CC(=O)Nc1ccc(S(=O)(=O)Nc2ccc([N+](=O)[O-])cc2)cc1,-7.2
8,CC(=O)Nc1ccc(OC(=O)c2ccccc2OC(C)=O)cc1,4.09
9,CCc1ccc(C(=O)C(C)CN2CCCCC2)cc1 (configuration not stated),2.96
10,CCN1CCN(C(=O)N[C@@H](C(=O)N[C@@H]2C(=O)N3C(C(=O)O)=C(CSc4nnnn4C)CS[C@H]23)c2ccc(O)cc2)C(=O)C1=O,14.9
11,C/C=C/C=N/NC(=O)c1ccncc1,-1.94
12,CCOCCn1c(N2CCCN(C)CC2)nc2ccccc21,0.704
13,N/C(=N\N=C\c1ccc(Cl)cc1)N/N=C/c1ccc(Cl)cc1,-1.28
14,COc1ccc(C(=O)c2ccccc2O)c(O)c1,19
15,Nc1ccc(S(=O)(=O)NCc2ccccc2)cc1,-13.9
16,O=C1OC2(c3ccccc31)c1cc(Br)c(O)c(Br)c1Oc1c2cc(Br)c(O)c1Br,-15.2
17,CC(=O)OCC1=C(C(=O)O)N2C(=O)[C@@H](NC(=O)CSc3ccncc3)[C@H]2SC1,0.657
18,O=C1OC(CN2CCOCC2)CN1/N=C/c1ccc([N+](=O)[O-])o1 (configuration not stated),7.58

# Experiment: qHTS assay to identify small molecule inhibitors of chordoma cells - UCH-1 (AID 1259355); further: on the % scale 0 is the no-effect control and ±100 the full control effect; nearly all actives have a fitted effect of over 55% in size
# Details: UCH-1 chordoma viability, CellTiter-Glo, 48 h, combination, with auranofin plus four topoisomerase inhibitors; series mostly up to 46.1 µM; activity, negative = inhibition: at the top concentration
# Summary of the method: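 Seed 800 cells per well; incubate overnight at 37 C, 5% CO2. Add test compounds (15 concentrations), then the auranofin–topoisomerase-agent combination. Incubate 48hr, add CellTiter-Glo, wait 30min, read luminescence.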
row,Structure (SMILES),"activity, negative = inhibition"
1,Cc1c[nH]c2ccccc12,-10.2%
2,Oc1ccccc1C=NCc1ccccc1,-2.76%
3,CN(Cc1ccc(C(C)(C)C)cc1)Cc1cccc2ccccc12,-4.11%
4,C=CCN1CCc2nc(N)sc2CC1,-29.7%
5,Cc1cc(C)cc(OCC2CNC(=O)O2)c1 (configuration not stated),11%
6,C=C[C@@]1(C)CC(=O)[C@]2(O)[C@@]3(C)[C@@H](O)CCC(C)(C)[C@@H]3[C@H](O)[C@H](OC(C)=O)[C@@]2(C)O1,-16.6%
7,CCOc1cc(OCC)c(C(=O)CCC(=O)O)cc1OCC,-6.19%
8,O=C(Nc1ccc([N+](=O)[O-])cc1)Nc1ccc([N+](=O)[O-])cc1,-17.4%
9,CNCCCCOc1ccccc1Cc1ccccc1,-24%
10,COc1cc(C(=S)N2CCOCC2)ccc1O,-7.49%
11,CCc1oc2ccccc2c1C(=O)c1cc(Br)c(O)c(Br)c1,-17.6%
12,CC(C)Nc1cccnc1N1CCN(C(=O)c2cc3cc(NS(C)(=O)=O)ccc3[nH]2)CC1,7.38%
13,O=C1C(O)=C(O)C(=O)C(O)=C1O,-10.6%
14,CCCCN=C(N)N=C(N)N,-2.51%
15,CCCN(CCc1cccs1)[C@H]1CCc2c(O)cccc2C1,-14.8%
16,CCOc1ccccc1C(N)=O,-10.4%
17,C=C1c2cccc(O)c2C(O)=C2C(=O)[C@]3(O)C(O)=C(C(N)=O)C(=O)[C@@H](N(C)C)[C@@H]3[C@@H](O)[C@H]12,-15.5% [at 20.6 µM]
18,CCCCCN=C(N)N/N=C/c1c[nH]c2ccc(OC)cc12,-9.37%

row,Structure (SMILES),"activity, negative = inhibition"
1,O=C(O)Cc1csc(-c2ccc(Cl)cc2)n1,0.436%
2,CCN(CC)CCNC(=O)COc1ccc(OC)cc1,0.392%
3,C[N+]1(C)CCC(=C(c2ccccc2)c2ccccc2)CC1,-23.4% [at 20.6 µM]
4,CCCCN1C[C@H](O)[C@@H](O)[C@H](O)[C@H]1CO,-9.48%
5,NS(=O)(=O)c1cc2c(cc1Cl)NC(CC1CCCC1)NS2(=O)=O (configuration not stated),-9.88% [at 20.6 µM]
6,CCOC(=O)c1ccc(N)cc1,-18.1% [at 20.6 µM]
7,CC(=O)Nc1ccc(S(=O)(=O)Nc2ccc([N+](=O)[O-])cc2)cc1,-35.1%
8,CC(=O)Nc1ccc(OC(=O)c2ccccc2OC(C)=O)cc1,4.92%
9,CCc1ccc(C(=O)C(C)CN2CCCCC2)cc1 (configuration not stated),-19.4%
10,CCN1CCN(C(=O)N[C@@H](C(=O)N[C@@H]2C(=O)N3C(C(=O)O)=C(CSc4nnnn4C)CS[C@H]23)c2ccc(O)cc2)C(=O)C1=O,-6.35%
11,C/C=C/C=N/NC(=O)c1ccncc1,-12.4%
12,CCOCCn1c(N2CCCN(C)CC2)nc2ccccc21,-2.66%
13,N/C(=N\N=C\c1ccc(Cl)cc1)N/N=C/c1ccc(Cl)cc1,-6.75%
14,COc1ccc(C(=O)c2ccccc2O)c(O)c1,7.02% [at 20.6 µM]
15,Nc1ccc(S(=O)(=O)NCc2ccccc2)cc1,-14%
16,O=C1OC2(c3ccccc31)c1cc(Br)c(O)c(Br)c1Oc1c2cc(Br)c(O)c1Br,-6.69%
17,CC(=O)OCC1=C(C(=O)O)N2C(=O)[C@@H](NC(=O)CSc3ccncc3)[C@H]2SC1,-21.4%
18,O=C1OC(CN2CCOCC2)CN1/N=C/c1ccc([N+](=O)[O-])o1 (configuration not stated),-8.21% [at 20.6 µM]
